Source: PubChem
A selection: hits, their analogues and other compounds. The true share with any hit is near 0.9%.
RECQ1 inh-1: inhibitors of human RECQ1 DNA helicase | Potency, µM (titrated, usually from 57.3 µM), inactives show top-dose activity, negative = inhibition, most hits filed as inhibitors | P46063 | RECQ1 DNA unwinding, red fluorescence kinetic read | actives 0.54% (n = 240,000);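 also: plate controls were vehicle for no effect and no enzyme for full effect; nearly all actives have a fitted effect of over 30% in size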
Target sequence (P46063 whole entry, looked up): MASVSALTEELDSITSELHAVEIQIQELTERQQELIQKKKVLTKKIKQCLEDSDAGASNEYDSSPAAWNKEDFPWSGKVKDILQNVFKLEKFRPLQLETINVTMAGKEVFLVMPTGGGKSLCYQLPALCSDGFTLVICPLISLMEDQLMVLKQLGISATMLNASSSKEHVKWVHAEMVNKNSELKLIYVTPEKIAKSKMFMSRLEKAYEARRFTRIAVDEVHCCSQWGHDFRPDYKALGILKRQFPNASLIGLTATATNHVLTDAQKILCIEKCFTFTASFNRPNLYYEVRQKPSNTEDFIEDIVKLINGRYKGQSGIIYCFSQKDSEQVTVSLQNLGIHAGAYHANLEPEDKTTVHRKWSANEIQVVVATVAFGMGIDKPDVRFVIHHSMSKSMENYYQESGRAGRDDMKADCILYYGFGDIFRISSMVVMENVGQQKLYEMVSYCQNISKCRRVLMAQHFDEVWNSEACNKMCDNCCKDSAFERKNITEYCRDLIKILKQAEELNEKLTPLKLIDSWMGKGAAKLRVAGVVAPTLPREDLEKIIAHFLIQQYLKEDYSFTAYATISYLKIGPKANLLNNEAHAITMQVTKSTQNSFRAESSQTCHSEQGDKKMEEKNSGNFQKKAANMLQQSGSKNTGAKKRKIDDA
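50 nM RECQ1T1 preincubated 15 min with compound in Tris pH 8.0 buffer with MgCl2, DTT, Tween-20 and 2.5 ug/ml poly(dI-dC); started with 200 nM TAMRA/BHQ-2 forked duplex and 2 mM ATP. Unwinding read as fluorescence (525/598 nm), two reads 2 h apart.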
KAT2A inh: GCN5L2 (KAT2A) acetyltransferase inhibition | GCN5L2 HAT assay, ThioGlo1 CoA-SH fluorescence | Potency, µM (series often up to 58.9 µM), for inactives: at the top dose activity change, negative = inhibition, usual class: inhibitors | actives 0.21% (n = 390,000)
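ThioGlo1-coupled HAT assay: 20nM GCN5L2, 70uM acetyl-CoA, 75uM H3(1-25) peptide, pH 7.5. Fluorescence read at 340/540nm at start and after 20 min at room temperature.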
APE1 inh-1: inhibitors of human APE1 endonuclease. P27695. recombinant APE1, TAMRA/BHQ-2 abasic DNA cleavage fluorescence. AID 2517. Potency, µM (titrated, usually from 65.8 µM), for the others: at the top dose activity change, negative = inhibition, actives largely listed as inhibitors. actives 0.35% (n = 350,000);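 also: plate controls were vehicle for no effect and reference inhibitor for full effect; nearly all actives have a fitted effect of over 55% in size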
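Compound pre-exposure to 0.75 nM APE1, 15 min at ambient temperature. Reaction initiated with 50 nM TAMRA/BHQ-2 THF substrate, read immediately in kinetic mode, 525 nm excitation, 598 nm emission.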
TDP1 inh: inhibitors of human tyrosyl-DNA phosphodiesterase TDP1. recombinant TDP1, AlphaScreen DNA substrate cleavage. AID 485290. actives 0.28% (n = 350,000). Potency, µM (titrated, usually from 130 µM), for the others: at the top dose activity change, negative = inhibition, most hits filed as inhibitors; also: nearly all actives have a fitted effect of over 40% in size
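Here, a 5' biotin and 3' phosphotyrosine-FITC DNA oligonucleotide reports Tdp1 activity: intact substrate bridges AlphaScreen beads, while cleavage leaves a 3' phosphate and drops signal. All incubations at room temperature.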
LMNA splice mod: changes lamin A minigene splicing in HeLa cells. Potency, µM (titrated, usually from 46.1 µM), for inactives: top-dose ratio change, negative = inhibition, hits mostly inhibitors. actives 0.01% (n = 200,000). HeLa LMNA splicing GFP/RFP minigene ratio, 48 h; active = well fitted inhibition curve with a large enough effect in the signal ratio, with a control signal flat, not every such curve was filed as active; inconclusive = small, poorly fitted or top-dose-only effect, or effect the other way, or a change in a side signal; the % refers to the signal ratio
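S3 HeLa stable clones carrying a lamin A-EGFP splicing minigene plus DsRed2 were seeded at 600 cells/well in Opti-MEM with 2% FBS, pin-dosed and incubated 48 h at 37°C. Acumen cytometry (488 nm) gave the GFP/RFP total-intensity ratio.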
BLM helicase inh: Bloom syndrome helicase (human) inhibition. P54132. recombinant BLM DNA unwinding, fluorescence dequenching. Potency, µM (series often up to 56.1 µM), for the others: at the top dose activity change, negative = inhibition, hits mostly inhibitors. actives 0.2% (n = 350,000). AID 2528;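 also: plate controls were vehicle for no effect and no enzyme for full effect; nearly all actives have a fitted effect of over 35% in size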
APE1 dye cs: DNA dye displacement counter-screen activity. shares compounds with APE1 inh-1. DNA fluorescent dye displacement counterscreen, fluorescence. Potency, µM (highest dose often 28.5 µM), inactives show at the top dose activity change, negative = inhibition, usual class: inhibitors. actives 7% (n = 480);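 also: loss of thiazole orange fluorescence as the dye is displaced from duplex DNA; 0% = ThO with dsDNA and no compound and -100% = ThO without dsDNA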
EndoIV counter: counter-screen for APE1 inhibitors: inhibitors of E. coli endonuclease IV. shares compounds with APE1 inh-1. Potency, µM (series often up to 27.1 µM), for the others: at the highest dose activity change, negative = inhibition, usual class: inhibitors. actives 4% (n = 560). AID 2565. E. coli Endo IV, fluorogenic AP-site DNA cleavage;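 also: plate controls were uninhibited enzyme wells for no effect and no enzyme buffer wells for full effect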
APE1 inh-2: confirmation of inhibitors of human APE1 endonuclease; purified APE1, fluorogenic abasic-site DNA cleavage; Potency, µM (series often up to 57.1 µM), for inactives: at the highest dose activity change, negative = inhibition, actives largely listed as inhibitors; shares compounds with APE1 inh-1; actives 44% (n = 750); also: nearly all actives have a fitted effect of over 30% in size
APE1 FP: compounds that displace a DNA probe from human APE1. shares compounds with APE1 inh-1. APE1 binding to TAMRA-labelled double-stranded DNA, fluorescence polarization displacement. Potency, µM (highest dose often 28.5 µM), inactives show at the top dose activity, negative = inhibition, usual class: inhibitors. actives 7% (n = 480). AID 2573
RECQ1 inh conf: confirmation of human RECQ1 helicase inhibitors; shares compounds with RECQ1 inh-1; Potency, µM (series often up to 229 µM), without a hit: at the highest dose activity change, negative = inhibition, hits mostly inhibitors; AID 2708; RECQ1 helicase DNA unwinding, fluorescence; actives 28% (n = 610); also: nearly all actives have a fitted effect of over 45% in size
RECQ1 ADP FP: displaces ADP in a fluorescence polarization counter-screen for RECQ1 hits; shares compounds with RECQ1 inh-1; ADP fluorescence polarization displacement counterscreen; Potency, µM (highest dose often 228 µM), for the others: at the highest dose activity change, negative = inhibition, actives largely listed as inhibitors; actives 27% (n = 530); also: nearly all actives have a fitted effect of over 45% in size
RECQ1 inh-2: confirmation of human RECQ1 helicase inhibitors. shares compounds with RECQ1 inh-1. recombinant RECQ1 DNA unwinding, red fluorescence. Potency, µM (titrated, usually from 119 µM), for the others: at the highest dose activity, negative = inhibition, actives largely listed as inhibitors. actives 15% (n = 1,100); also: nearly all actives have a fitted effect of over 50% in size
Numbers without * were called inactive; i = inactive; ? = inconclusive; nt = no result given; [ ] = dose if it differs, or a comment. Unless noted, calls follow the shape of the dose curve; as a rule, active = well fitted curve in the direction sought with a large enough effect; inconclusive = small, poorly fitted or top-dose-only effect, or another doubt; inactive = no such curve, though single readings can be large; an effect the other way counts as inactive or inconclusive. Unless noted, % is scaled to controls: 0 for no effect and ±100 for the full control effect; potency is read from the fitted curve at half-maximal effect.

SMILES	RECQ1 inh-1	KAT2A inh	APE1 inh-1	TDP1 inh	LMNA splice mod	BLM helicase inh	APE1 dye cs	EndoIV counter	APE1 inh-2	APE1 FP	RECQ1 inh-2	others
O=[N+]([O-])c1ccc(Nc2nc(N/N=C/c3cccc(F)c3)nc(N3CCCC3)n2)cc1	0%	-14%	?	8%	?	4%	nt	nt	nt	nt	nt
CC(C)Oc1ccc(C2C(C#N)=C(N)Oc3c2oc(CO)cc3=O)cc1 (configuration not stated)	-1%	-10%	-6%	2%	4%[46 µM]	-4%	nt	nt	nt	nt	nt
CCC1=NN2C(=N)/C(=C\c3ccc(OCc4cc(=O)n5nc(CC)sc5n4)c(OC)c3)C(=O)N=C2S1	7.1µM*	-19%	?	40µM*	?	14µM*	nt	nt	32µM*	nt	?
COc1ccc(Cc2nnc(NC(=O)Cc3cccs3)s2)cc1OC	20µM*	?	28µM*	nt	-4%	?	?	36%	2µM*	-17%	?
CSCC[C@H](NC(=O)[C@H](CC(C)C)NC(=O)[C@@H]1CCCN1C(=O)[C@H](Cc1ccccc1)NC(=O)[C@H](Cc1ccccc1)NC(=O)[C@@H]1CCC(=O)N1)C(N)=O	-6%	0%	0%	7%	nt	-1%	nt	nt	nt	nt	nt
COc1ccc(-c2cccc(C3C4C=CCCC4(C)C(=O)N3Cc3ccccc3)c2)cc1 (configuration not stated)	-15%	nt	-4%	10%	nt	-8%	nt	nt	nt	nt	nt
COC(=O)Cn1c(=NC(=O)c2ccc(S(=O)(=O)N3CCc4ccccc4C3)cc2)sc2cc(OC)ccc21	i	?	12%	-3%	8%	-3%	nt	nt	nt	nt	nt	RECQ1 inh conf=0%;RECQ1 ADP FP=10%
CCc1cc2c(=O)c(-c3ccc4c(c3)OCCO4)coc2c(CN2CCCCC2C)c1O (configuration not stated)	?	-17%	-6%	8%	?	-3%	nt	nt	nt	nt	-13%
CCC(=O)NC(c1ccc(C)s1)c1cc(Cl)c2cccnc2c1O (configuration not stated)	nt	nt	nt	0%	nt	nt	nt	nt	nt	nt	nt
C=C(CO)C1Cc2cc(C(C)=O)ccc2O1 (configuration not stated)	?	-15%	20µM*	nt	nt	-7%	2%	8%	10µM*	-37%	?
CCN(CC)Cc1c(O)c(Cl)cc2c(C)cc(=O)oc12	?	?	13µM*	13µM*	nt	-21%	8%	-8%	28µM*	-44%	56µM*
Cn1c(SCC(=O)N/N=C/C=C/c2ccco2)nc2ccccc21	18µM*	?	10µM*	?	6%	1%	?	-8%	?	0%	nt	RECQ1 inh conf=?
Cc1ccc(CNC(=O)CCS(=O)(=O)c2ccc(Br)cc2)cc1	?	?	?	11µM*	nt	-17%	nt	nt	?	nt	?
O=[N+]([O-])c1ccc(/C=C/C2=NN(c3ccccc3)C(c3ccco3)C2)o1 (configuration not stated)	?	-8%	?	-4%	?	-22%	21%	?	14µM*	-86%	7.9µM*
COc1ccc(N=C2NC(=O)/C(=C\c3ccco3)S2)cc1	16µM*	?	7.9µM*	0%	0%[46 µM]	?	-12%	10%	13µM*	-5%	?	RECQ1 inh conf=?;RECQ1 ADP FP=-13%[91.9 µM]
COc1ccc(-c2nc(C#N)c(NCCCN3CCOCC3)o2)cc1	-4%	1%	?	-3%	-9%	5%	nt	nt	nt	nt	nt
COc1ccc2[nH]cc(CCNc3ccnc(-c4ccccc4Cl)n3)c2c1	i	-15%	-6%	nt	?	-5%	nt	nt	nt	nt	nt
CCOC(=O)c1cc(-c2ccc(N3CCOCC3)cc2)nn1-c1ccccc1C(=O)O	11µM*	-20%	2.5µM*	1.6µM*	-1%[46 µM]	-25%	3%	?	?	?	?	RECQ1 inh conf=45µM*;RECQ1 ADP FP=36%[91.9 µM]
COc1cc(NC(=O)CSc2nc3ccccc3cc2C)c(C(=O)O)cc1OC	-6%	0%	0%	5%	-11%	-2%	nt	nt	nt	nt	nt	RECQ1 inh conf=13%;RECQ1 ADP FP=?
CNS(=O)(=O)c1ccc2nc(NC(=O)/C=C/c3ccco3)sc2c1	?	-16%	?	?	?	-4%	nt	nt	nt	nt	-21%
O=C(O)C[C@@H]1C(=O)O[C@@H]2C(COC(=O)c3cc(O)c(O)c(O)c3)O[C@@H](OC(=O)c3cc(O)c(O)c(O)c3)[C@@H](OC(=O)c3cc(O)c(O)c4c3[C@H]1[C@H](O)C(=O)O4)[C@H]2OC(=O)c1cc(O)c(O)c(O)c1 (some centres not stated)	0.11µM*	-24%	0.0089µM*	nt	nt	0.1µM*	?	?	0.0022µM*	?	nt	RECQ1 inh conf=0.45µM*;RECQ1 ADP FP=32µM*
CCCN(CCC)C(=O)c1ccc2c(=O)n(Cc3ccco3)c(=S)[nH]c2c1	?	-6%	?	0%	?	?	nt	nt	nt	nt	-15%
